Source: PubChem BioAssay (NCATS)
Several values for one entry are separate records, joined by “and”; a condition that tells them apart may be missing. Equal values may be shown once. Records with an inconclusive call do not appear. A call without a number means that no potency is given here. Activity calls are given as the source filed them. Unless noted, the call rests on the fitted dose curve; in most records, active means well fitted curve in the direction sought with a large enough effect; inconclusive means small, poorly fitted or top-dose-only effect, or another doubt; inactive means no such curve, though single readings can be large; an effect the other way counts as inactive or inconclusive.

molecular target: Retinoic acid receptor RXR-alpha (Homo sapiens) (UniProt P19793); assay: qHTS assay for small molecule antagonists of retinoid X receptor alpha signaling (AID 588546; active means well fitted inhibition curve with a large enough effect in the signal ratio, with a control signal flat, not every such curve was filed as active; the % refers to the signal ratio;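 further: cells stimulated with 9-cis-retinoic acid as agonist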); settings: HEK293T RXRa-UAS-bla, beta-lactamase ratio, antagonist mode
Method in brief: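 Beta-lactamase reporter inhibition, read as CCF4 fluorescence ratio (ex 405, em 460/530 nm) after 2 h at RT. HEK293T UAS-bla cells, 2500/well, were stimulated with 9-cis-RA at 500 or 100 nM final alongside test compound for 18 h at 37 C.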

Chain of Retinoic acid receptor RXR-alpha (Homo sapiens) (P19793 whole entry, looked up): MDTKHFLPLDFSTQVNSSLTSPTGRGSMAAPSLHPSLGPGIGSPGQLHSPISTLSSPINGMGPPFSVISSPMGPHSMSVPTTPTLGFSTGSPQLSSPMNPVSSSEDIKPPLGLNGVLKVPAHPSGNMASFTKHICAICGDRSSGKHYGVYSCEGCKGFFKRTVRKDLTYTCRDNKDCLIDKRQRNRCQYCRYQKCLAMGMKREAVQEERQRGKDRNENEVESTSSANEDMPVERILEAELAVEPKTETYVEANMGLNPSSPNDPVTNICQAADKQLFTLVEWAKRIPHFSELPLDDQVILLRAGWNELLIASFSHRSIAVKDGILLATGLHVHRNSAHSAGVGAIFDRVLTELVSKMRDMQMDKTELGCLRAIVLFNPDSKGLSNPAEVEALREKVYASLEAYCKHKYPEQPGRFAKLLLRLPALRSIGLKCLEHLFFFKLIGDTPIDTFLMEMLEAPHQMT

| Compound | max response |
| --- | --- |
| Cc1occc(=O)c1O | -8.46% (inactive) |
| C=C(C)[C@H]1CC=C(C)C(=O)C1 | 30% (inactive) and -16.7% (inactive) |
| COS(C)(=O)=O | -3.69% (inactive) |
| CC1=CC(=O)CC(C)(C)C1(O)/C=C/C(C)=C\C(=O)O (stereo not drawn) | 0.0259% (inactive) |
| C=CC(C)(O)CCC=C(C)C (stereo not drawn) | -7.55% (inactive) and -18.1% (inactive) |

molecular target: Thyroid hormone receptor beta (Homo sapiens) (UniProt P10828); assay: qHTS assay for small molecule antagonists of thyroid hormone receptor beta signaling (AID 588547; active means well fitted inhibition curve with a large enough effect in the signal ratio, with a control signal flat, not every such curve was filed as active; the % refers to the signal ratio;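 further: cells stimulated with 0.4 nM T3 agonist during compound exposure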); settings: TR-UAS-bla HEK293, beta-lactamase ratio, antagonist mode, 18 h
Method in brief: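 TR-UAS-bla GripTite HEK293 cells in 2% charcoal/dextran FBS medium were preincubated 4 h at 37 C, given compound (0.59 nM to 92 uM) plus 0.4 nM T3 (final) for 18 h, then CCF4 for 2 h at RT; Hill fit gave IC50.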

Chain of Thyroid hormone receptor beta (Homo sapiens) (P10828 whole entry, looked up): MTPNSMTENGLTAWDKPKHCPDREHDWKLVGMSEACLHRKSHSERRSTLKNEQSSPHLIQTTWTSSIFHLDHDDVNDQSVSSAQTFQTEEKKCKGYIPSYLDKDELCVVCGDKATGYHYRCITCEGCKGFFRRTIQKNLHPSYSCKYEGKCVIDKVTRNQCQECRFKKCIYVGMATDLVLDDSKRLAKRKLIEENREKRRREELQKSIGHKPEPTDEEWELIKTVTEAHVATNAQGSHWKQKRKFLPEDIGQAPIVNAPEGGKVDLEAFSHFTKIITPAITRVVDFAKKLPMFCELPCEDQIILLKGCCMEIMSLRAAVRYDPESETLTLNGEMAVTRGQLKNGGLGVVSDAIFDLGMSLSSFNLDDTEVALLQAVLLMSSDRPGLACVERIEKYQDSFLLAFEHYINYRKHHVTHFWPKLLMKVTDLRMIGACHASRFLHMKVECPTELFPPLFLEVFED

| Compound | activity change % (negative = inhibition) |
| --- | --- |
| Cc1occc(=O)c1O | -20.8% (inactive) |
| C=C(C)[C@H]1CC=C(C)C(=O)C1 | 1.99% (inactive) |
| COS(C)(=O)=O | 2.2% (inactive) |
| CC1=CC(=O)CC(C)(C)C1(O)/C=C/C(C)=C\C(=O)O (stereo not drawn) | -6.36% (inactive) |
| C=CC(C)(O)CCC=C(C)C (stereo not drawn) | 22.9% (inactive) and 4.85% (inactive) |

molecular target: Voltage-gated inwardly rectifying potassium channel KCNH2 (Homo sapiens) (UniProt Q12809); assay: qHTS Assay for Small Molecule Inhibitors of the Human hERG Channel Activity (AID 588834); settings: U2OS BacMam hERG, FluxOR thallium flux fluorescence; series mostly up to 46.1 µM;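 further: top concentration of the series differs between compounds; lower thallium flux fluorescence means stronger hERG block; nearly all actives have a fitted effect of over 50% in size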
Method in brief: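 Measured: FluxOR fluorescence after thallium stimulation in U2OS cells transduced with hERG by baculovirus. Compounds pre-incubated around 10 min; medium Opti-MEM with 2% FCS. AC50 from Hill equation.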

Chain of Voltage-gated inwardly rectifying potassium channel KCNH2 (Homo sapiens) (Q12809 whole entry, looked up): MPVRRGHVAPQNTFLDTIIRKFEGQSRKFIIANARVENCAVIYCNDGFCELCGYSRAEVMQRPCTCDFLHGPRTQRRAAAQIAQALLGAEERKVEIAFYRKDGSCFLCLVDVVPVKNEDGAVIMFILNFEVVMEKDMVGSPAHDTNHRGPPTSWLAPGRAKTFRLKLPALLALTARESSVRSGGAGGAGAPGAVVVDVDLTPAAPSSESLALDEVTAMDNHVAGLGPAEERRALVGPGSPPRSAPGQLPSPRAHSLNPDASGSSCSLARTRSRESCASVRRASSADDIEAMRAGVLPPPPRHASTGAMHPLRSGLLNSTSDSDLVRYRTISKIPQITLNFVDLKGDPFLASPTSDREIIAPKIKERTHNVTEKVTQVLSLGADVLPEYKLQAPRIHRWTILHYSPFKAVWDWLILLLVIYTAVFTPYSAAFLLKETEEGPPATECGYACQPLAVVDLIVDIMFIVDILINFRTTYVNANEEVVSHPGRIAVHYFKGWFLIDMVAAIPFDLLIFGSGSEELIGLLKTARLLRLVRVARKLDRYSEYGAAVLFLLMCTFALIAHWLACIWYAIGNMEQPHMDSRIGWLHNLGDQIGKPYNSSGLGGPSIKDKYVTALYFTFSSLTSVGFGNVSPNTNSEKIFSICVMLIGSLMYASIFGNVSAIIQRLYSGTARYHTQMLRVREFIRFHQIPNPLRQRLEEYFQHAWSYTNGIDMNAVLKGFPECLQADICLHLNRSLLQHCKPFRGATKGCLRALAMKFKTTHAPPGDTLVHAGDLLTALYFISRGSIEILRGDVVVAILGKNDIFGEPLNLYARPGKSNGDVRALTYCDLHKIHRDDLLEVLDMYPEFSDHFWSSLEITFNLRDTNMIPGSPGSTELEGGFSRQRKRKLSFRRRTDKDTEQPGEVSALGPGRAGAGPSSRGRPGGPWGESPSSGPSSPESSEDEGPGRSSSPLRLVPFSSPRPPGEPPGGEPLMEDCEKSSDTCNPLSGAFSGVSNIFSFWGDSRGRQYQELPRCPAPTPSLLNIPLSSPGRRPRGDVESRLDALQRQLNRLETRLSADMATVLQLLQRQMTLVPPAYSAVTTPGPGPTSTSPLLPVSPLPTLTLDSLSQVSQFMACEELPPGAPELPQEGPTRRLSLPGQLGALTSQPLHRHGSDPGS

| Compound | Potency |
| --- | --- |
| Cc1occc(=O)c1O | inactive |
| C=C(C)[C@H]1CC=C(C)C(=O)C1 | inactive |
| COS(C)(=O)=O | inactive |
| CC1=CC(=O)CC(C)(C)C1(O)/C=C/C(C)=C\C(=O)O (stereo not drawn) | inactive |
| C=CC(C)(O)CCC=C(C)C (stereo not drawn) | inactive |

molecular target: Luciferin 4-monooxygenase (Photinus pyralis) (UniProt P08659); assay: Biochemical firefly luciferase enzyme assay for NPC (AID 624030);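 further: purified P. pyralis luciferase at 10 nM with luciferin and ATP substrate; nearly all actives have a fitted effect of over 70% in size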; settings: purified P. pyralis luciferase, luminescence, 5 min; series mostly up to 58.6 µM
Method in brief: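 Counter-screen for direct inhibition of the luciferase enzyme by approved-drug library compounds, run at 10 nM enzyme in 50 mM Tris acetate (final). Luminescence was read within 5 min of enzyme-buffer addition and normalized to PTC124 versus DMSO (0%).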

Chain of Luciferin 4-monooxygenase (Photinus pyralis) (P08659 whole entry, looked up): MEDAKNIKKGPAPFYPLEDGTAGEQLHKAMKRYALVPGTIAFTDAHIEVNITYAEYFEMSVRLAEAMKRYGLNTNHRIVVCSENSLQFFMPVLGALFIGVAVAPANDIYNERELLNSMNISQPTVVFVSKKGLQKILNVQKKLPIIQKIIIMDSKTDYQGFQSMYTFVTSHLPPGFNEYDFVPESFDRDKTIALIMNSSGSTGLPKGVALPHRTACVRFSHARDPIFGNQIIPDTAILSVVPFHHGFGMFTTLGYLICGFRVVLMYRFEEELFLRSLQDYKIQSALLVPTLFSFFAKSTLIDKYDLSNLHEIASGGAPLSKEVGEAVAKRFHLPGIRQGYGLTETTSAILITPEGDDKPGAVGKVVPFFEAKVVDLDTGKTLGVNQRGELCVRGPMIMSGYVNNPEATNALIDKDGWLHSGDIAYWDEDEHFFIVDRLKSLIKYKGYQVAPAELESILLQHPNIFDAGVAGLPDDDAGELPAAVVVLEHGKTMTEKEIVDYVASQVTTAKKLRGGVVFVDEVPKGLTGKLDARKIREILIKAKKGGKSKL

| Compound | outcome |
| --- | --- |
| C[N+](C)(C)CC(O)CC(=O)O (stereo not drawn) | inactive |
| CN1CCCC[C@@H]1CCN1c2ccccc2Sc2ccc(S(C)=O)cc21 (stereo partly drawn) | inactive |
| O=C(Cc1cccs1)NC1C(=O)N2C(C(=O)[O-])=C(C[n+]3ccccc3)CSC12 (stereo not drawn) | inactive |
| CC12CC[C@@H]3c4ccc(OS(=O)(=O)O)cc4CC[C@H]3C1CCC2=O (stereo partly drawn) | inactive |
| CN(C)CC/C=C1\c2ccccc2CSc2ccccc21 | inactive |
| C[C@@H]1CCC[C@H](C)N1NC(=O)c1ccc(Cl)c(S(N)(=O)=O)c1 | inactive |
| CC(C)N1CCN(c2ccc(OC[C@@H]3CO[C@@](Cn4cncn4)(c4ccc(Cl)cc4Cl)O3)cc2)CC1 | inactive |

tested on: not listed separately; assay: S16 Schwann cell viability assay (CellTiter-Glo assay) (AID 624031); settings: S16 rat Schwann cells viability, 24 h; series mostly up to 25.7 µM;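 further: cellular ATP luminescence as a viability measure; nearly all actives have a fitted effect of over 70% in size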
Method in brief: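 Luminescent ATP read-out (CellTiter-Glo) after 24 h compound exposure of native S16 rat Schwann cells at 37 °C. Signals were normalized between cell-free wells and DMSO-treated cells, set as 0% activity.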

| Compound | Potency |
| --- | --- |
| C[N+](C)(C)CC(O)CC(=O)O (stereo not drawn) | inactive |
| CN1CCCC[C@@H]1CCN1c2ccccc2Sc2ccc(S(C)=O)cc21 (stereo partly drawn) | inactive |
| CN(C)CC/C=C1\c2ccccc2CSc2ccccc21 | inactive |
| C[C@@H]1CCC[C@H](C)N1NC(=O)c1ccc(Cl)c(S(N)(=O)=O)c1 | inactive |
| CC(C)N1CCN(c2ccc(OC[C@@H]3CO[C@@](Cn4cncn4)(c4ccc(Cl)cc4Cl)O3)cc2)CC1 | inactive |

tested on: not listed separately; assay: S16 Schwann cell PMP22 intronic element firefly luciferase assay (AID 624032); settings: S16 rat Schwann cells, PMP22 element FLuc, 24 h; series mostly up to 25.7 µM; further: nearly all actives have a fitted effect of over 30% in size
Method in brief: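 Rat S16 Schwann cells stably carrying a PMP22 intronic element-driven Fluc reporter were seeded overnight, then exposed to compounds for 24 h at 37 °C. Luminescence was normalized to PTC124 (positive control) and DMSO (0% activity).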

| Compound | Potency |
| --- | --- |
| C[N+](C)(C)CC(O)CC(=O)O (stereo not drawn) | inactive |
| CN1CCCC[C@@H]1CCN1c2ccccc2Sc2ccc(S(C)=O)cc21 (stereo partly drawn) | inactive |
| O=C(Cc1cccs1)NC1C(=O)N2C(C(=O)[O-])=C(C[n+]3ccccc3)CSC12 (stereo not drawn) | inactive |
| CN(C)CC/C=C1\c2ccccc2CSc2ccccc21 | inactive |
| C[C@@H]1CCC[C@H](C)N1NC(=O)c1ccc(Cl)c(S(N)(=O)=O)c1 | inactive |
| CC(C)N1CCN(c2ccc(OC[C@@H]3CO[C@@](Cn4cncn4)(c4ccc(Cl)cc4Cl)O3)cc2)CC1 | inactive |
